Measurements published in PubChem BioAssay AID1159580 (chemical genetic matrix, 2015).
Hit rate of the full screen: of about 5,500 compounds, about 2,000 (36%) were called active. Inconclusive results (about 18%) are left out. Cut-off read from the data, not from the text of the source: active = normalized growth mostly below about 0.91 (no sharp cut-off); inconclusive = no clear call, values can overlap the other calls; inactive = mostly above about 0.92. The list shows a part of the results.

Assay: chemical genetic growth profiling, strain panel (AID 1159580);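 note: tested at 20 µM; growth read once vehicle control cultures reached saturation at 30 °C; 1 = growth at the plate median or of vehicle wells; lower values mean less growth of the strain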
Conditions: S. cerevisiae deletion strains, growth OD

Measured: normalized growth

Nc1ncnc2c1nc(Br)n2C1OC2COP(=O)(O)O[C@@H]2C1O (some centres not stated)
inactive: locus YAL040C, strain CLN3, hits give low values 0.986 | locus YDR150W, strain NUM1, hits give low values 0.999 | locus YER002W, strain NOP16, hits give low values 0.996 | locus YGR078C, strain PAC10, hits give low values 1.01 | locus YJR075W, strain HOC1, hits give low values 1 | locus YMR263W, strain SAP30, hits give low values 0.999 | locus YNL175C, strain NOP13, hits give low values 0.986 | locus YNL197C, strain WHI3, hits give low values 1.02 | locus YNL224C, strain SQS1, hits give low values 0.999 | locus YOR083W, strain WHI5 (second series), hits give low values 1.02 | locus YPL055C, strain LGE1, hits give low values 1.01

Clc1ccc(N/N=C\c2sccc2Oc2ccccc2)cc1
inactive: locus YAR019C, strain CDC15, hits give low values 0.971 | locus YBL105C, strain PKC1, hits give low values 0.979 | locus YBR135W, strain CKS1, hits give low values 0.966 | locus YBR136W, strain MEC1, hits give low values 0.963 | locus YBR160W, strain CDC28, hits give low values 0.965 | locus YDL017W, strain CDC7, hits give low values 0.974 | locus YDL028C, strain MPS1, hits give low values 0.968 | locus YDL101C, strain DUN1, hits give low values 0.951 | locus YDL108W, strain KIN28, hits give low values 0.969 | locus YDL132W, strain cdc53, hits give low values 0.964 | locus YDR052C, strain DBF4, hits give low values 0.95 | locus YDR054C, strain cdc34, hits give low values 0.963 | locus YDR226W, strain ADK1, hits give low values 0.96 | locus YFL009W, strain cdc4, hits give low values 0.968 | locus YFL029C, strain CAK1, hits give low values 0.959 | locus YFR003C, strain YPI1, hits give low values 0.975 | locus YFR028C, strain CDC14, hits give low values 0.965 | locus YIL147C, strain SLN1, hits give low values 0.969 | locus YJL128C, strain PBS2, hits give low values 0.864 | locus YJR016C, strain ILV3, hits give low values 0.947 | locus YKL193C, strain SDS22, hits give low values 0.968 | locus YMR001C, strain CDC5, hits give low values 0.972 | locus YMR277W, strain FCP1, hits give low values 0.977 | locus YNL006W, strain LST8, hits give low values 0.968 | locus YNL161W, strain CBK1, hits give low values 0.974 | locus YNL207W, strain RIO2, hits give low values 0.969 | locus YNL222W, strain SSU72, hits give low values 0.966 | locus YOL078W, strain AVO1, hits give low values 0.97 | locus YOR329C, strain SCD5, hits give low values 0.978 | locus YPL209C, strain IPL1, hits give low values 0.977 | locus YPR025C, strain CCL1, hits give low values 0.963 | locus YPR106W, strain ISR1, hits give low values 0.967 | locus YPR111W, strain DBF20, hits give low values 0.963 | strain NNK1, hits give low values 0.979 | strain TSCII, hits give low values 0.966
active: locus YDL214C, strain PRR2, hits give low values 0.335 | locus YDR477W, strain SNF1, hits give low values 0.275 | locus YER123W, strain YCK3, hits give low values 0.184 | locus YER133W, strain GLC7, hits give low values 0.345 | locus YFR019W, strain FAB1, hits give low values 0.313 | locus YGR040W, strain KSS1, hits give low values 0.268 | locus YGR052W, strain FMP48, hits give low values 0.21 | locus YGR092W, strain DBF2, hits give low values 0.115 | locus YHR030C, strain SLT2, hits give low values 0.125 | locus YHR079C, strain IRE1, hits give low values 0.474 | locus YHR082C, strain KSP1, hits give low values 0.361 | locus YHR205W, strain SCH9, hits give low values 0.43 | locus YJL095W, strain BCK1, hits give low values 0.125 | locus YJL157C, strain FAR1, hits give low values 0.316 | locus YJR066W, strain TOR1 (second series), hits give low values 0.423 | locus YJR066W, strain TOR1, hits give low values 0.241 | locus YKL048C, strain ELM1, hits give low values 0.468 | locus YKL067W, strain YNK1, hits give low values 0.303 | locus YKL101W, strain HSL1, hits give low values 0.353 | locus YKL203C, strain TOR2, hits give low values 0.34 | locus YLR113W, strain HOG1, hits give low values 0.275 | locus YLR133W, strain CKI1, hits give low values 0.28 | locus YLR403W, strain SFP1, hits give low values 0.242 | locus YML070W, strain DAK1, hits give low values 0.293 | locus YMR205C, strain PFK2 (second series), hits give low values 0.47 | locus YNL020C, strain ARK1, hits give low values 0.382 | locus YNL183C, strain NPR1, hits give low values 0.393 | locus YNL307C, strain MCK1 (second series), hits give low values 0.147 | locus YOL136C, strain PFK27, hits give low values 0.312 | locus YOR061W, strain CKA2, hits give low values 0.19 | locus YOR119C, strain RIO1, hits give low values 0.299 | locus YOR231W, strain MKK1, hits give low values 0.477 | locus YPL031C, strain PHO85, hits give low values 0.295 | locus YPL153C, strain RAD53, hits give low values 0.279 | locus YPL204W, strain HRR25, hits give low values 0.338 | locus YPL256C, strain CLN2, hits give low values 0.275
